# Legend:
# Experiment in all cases: DAPPL (digital affinity profiling via proximity ligation, sequencing); 10 mM Tris-HCl pH 7.5, 50 mM NaCl, 1 mM DTT, 4% glycerol, room temperature, 30 min; GST-TFs on glutathione beads, 16-mer random dsDNA library, 0.1% formaldehyde crosslink after washing; high values mean tight binding
# [1] = molecular target: T1, FEV (Homo sapiens, UniProt Q99581 1-238); settings: protein: recombinant; tags: N-terminal GST; dsDNA, one strand shown
# T1 sequence: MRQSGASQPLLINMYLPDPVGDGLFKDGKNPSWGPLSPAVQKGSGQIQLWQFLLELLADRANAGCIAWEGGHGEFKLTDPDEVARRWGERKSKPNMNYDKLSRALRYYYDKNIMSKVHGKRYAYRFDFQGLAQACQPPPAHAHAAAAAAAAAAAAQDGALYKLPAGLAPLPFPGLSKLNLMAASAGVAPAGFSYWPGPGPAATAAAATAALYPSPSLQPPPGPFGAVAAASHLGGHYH
# In short: (§1)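 Binding signal is each hexamer's read frequency for a factor divided by its frequency in the tag-only sample. The factors were GST-fused human transcription factors from yeast, captured on glutathione beads, DNA-barcoded and pooled with that sample. Pools were incubated with 200 nmole of a random double-stranded 16-mer DNA library in Tris/NaCl/DTT/glycerol buffer at room temperature for 30 min, then washed, crosslinked with 0.1% formaldehyde, proximity-ligated with BsaI/T4 ligase (1 h, 37 °C), PCR-amplified and sequenced on an Illumina NextSeq500.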
# [2] = molecular target: ETV5 (Homo sapiens, UniProt P41161 1-510); settings: protein: recombinant; tags: N-terminal GST; dsDNA, one strand shown
# ETV5, sequence (P41161 whole entry): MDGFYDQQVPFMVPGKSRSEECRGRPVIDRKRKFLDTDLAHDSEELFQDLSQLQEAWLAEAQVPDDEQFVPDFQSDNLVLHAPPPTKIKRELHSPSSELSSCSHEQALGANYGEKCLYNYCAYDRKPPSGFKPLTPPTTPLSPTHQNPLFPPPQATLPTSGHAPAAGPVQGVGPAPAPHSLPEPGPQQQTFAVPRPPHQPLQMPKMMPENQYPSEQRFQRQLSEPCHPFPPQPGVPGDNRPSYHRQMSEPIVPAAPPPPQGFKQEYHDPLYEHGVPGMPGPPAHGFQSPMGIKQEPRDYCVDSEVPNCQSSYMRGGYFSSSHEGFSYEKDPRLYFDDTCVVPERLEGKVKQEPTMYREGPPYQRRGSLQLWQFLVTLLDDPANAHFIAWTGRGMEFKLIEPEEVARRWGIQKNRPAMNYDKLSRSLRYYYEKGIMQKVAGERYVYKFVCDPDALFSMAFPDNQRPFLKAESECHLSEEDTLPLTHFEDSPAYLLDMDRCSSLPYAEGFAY
# In short: as §1
# [3] = molecular target: HSF1 (Homo sapiens, UniProt Q00613 1-529); settings: protein: recombinant; tags: N-terminal GST; chain copies: 3; dsDNA, one strand shown
# HSF1, sequence (Q00613 whole entry): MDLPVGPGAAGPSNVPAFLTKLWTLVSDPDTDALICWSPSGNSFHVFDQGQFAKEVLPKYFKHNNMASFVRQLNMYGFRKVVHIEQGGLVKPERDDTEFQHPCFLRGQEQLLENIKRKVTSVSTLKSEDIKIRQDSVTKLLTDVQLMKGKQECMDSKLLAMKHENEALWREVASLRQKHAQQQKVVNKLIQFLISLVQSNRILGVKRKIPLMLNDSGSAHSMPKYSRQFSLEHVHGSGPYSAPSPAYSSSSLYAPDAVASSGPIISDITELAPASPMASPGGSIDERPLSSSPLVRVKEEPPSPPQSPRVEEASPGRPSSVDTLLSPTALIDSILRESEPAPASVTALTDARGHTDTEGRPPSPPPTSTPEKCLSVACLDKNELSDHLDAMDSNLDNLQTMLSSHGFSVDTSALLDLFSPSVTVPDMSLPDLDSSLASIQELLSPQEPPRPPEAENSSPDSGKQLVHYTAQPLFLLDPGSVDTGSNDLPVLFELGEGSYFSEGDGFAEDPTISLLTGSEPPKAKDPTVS
# In short: as §1
# [4] = molecular target: T2, SPIC (Homo sapiens, UniProt Q8N5J4 1-248); settings: protein: recombinant; tags: N-terminal GST; dsDNA, one strand shown
# T2 sequence: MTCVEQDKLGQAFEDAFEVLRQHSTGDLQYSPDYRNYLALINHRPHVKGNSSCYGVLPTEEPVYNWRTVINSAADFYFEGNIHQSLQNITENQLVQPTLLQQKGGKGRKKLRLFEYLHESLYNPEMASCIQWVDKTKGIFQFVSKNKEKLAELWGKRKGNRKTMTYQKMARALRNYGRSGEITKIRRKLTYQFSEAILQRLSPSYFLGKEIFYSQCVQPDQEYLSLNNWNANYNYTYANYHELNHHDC
# In short: as §1
# [5] = molecular target: ELF4 (Homo sapiens, UniProt Q99607 1-663); settings: protein: recombinant; tags: N-terminal GST; dsDNA, one strand shown
# ELF4, sequence (Q99607 whole entry): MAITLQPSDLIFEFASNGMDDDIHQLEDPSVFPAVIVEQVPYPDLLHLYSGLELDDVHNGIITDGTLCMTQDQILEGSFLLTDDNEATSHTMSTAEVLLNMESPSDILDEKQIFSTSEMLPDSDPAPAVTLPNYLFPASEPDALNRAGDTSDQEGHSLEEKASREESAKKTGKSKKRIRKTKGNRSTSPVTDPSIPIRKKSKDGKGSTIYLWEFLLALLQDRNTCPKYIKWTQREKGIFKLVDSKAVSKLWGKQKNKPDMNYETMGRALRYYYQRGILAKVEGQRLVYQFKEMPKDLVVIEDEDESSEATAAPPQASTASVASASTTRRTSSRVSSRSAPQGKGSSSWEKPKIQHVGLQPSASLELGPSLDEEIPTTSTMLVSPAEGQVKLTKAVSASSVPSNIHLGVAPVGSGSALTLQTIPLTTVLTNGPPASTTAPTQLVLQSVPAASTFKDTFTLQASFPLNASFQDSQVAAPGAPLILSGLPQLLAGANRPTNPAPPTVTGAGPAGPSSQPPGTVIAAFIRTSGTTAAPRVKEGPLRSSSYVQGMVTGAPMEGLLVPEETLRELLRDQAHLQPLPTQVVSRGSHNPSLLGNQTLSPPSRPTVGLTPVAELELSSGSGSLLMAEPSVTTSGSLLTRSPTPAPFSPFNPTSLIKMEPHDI
# In short: as §1
# [6] = molecular target: T3, ELK4 (Homo sapiens, UniProt P28324-2 1-405); settings: protein: recombinant; tags: N-terminal GST; dsDNA, one strand shown
# T3 sequence: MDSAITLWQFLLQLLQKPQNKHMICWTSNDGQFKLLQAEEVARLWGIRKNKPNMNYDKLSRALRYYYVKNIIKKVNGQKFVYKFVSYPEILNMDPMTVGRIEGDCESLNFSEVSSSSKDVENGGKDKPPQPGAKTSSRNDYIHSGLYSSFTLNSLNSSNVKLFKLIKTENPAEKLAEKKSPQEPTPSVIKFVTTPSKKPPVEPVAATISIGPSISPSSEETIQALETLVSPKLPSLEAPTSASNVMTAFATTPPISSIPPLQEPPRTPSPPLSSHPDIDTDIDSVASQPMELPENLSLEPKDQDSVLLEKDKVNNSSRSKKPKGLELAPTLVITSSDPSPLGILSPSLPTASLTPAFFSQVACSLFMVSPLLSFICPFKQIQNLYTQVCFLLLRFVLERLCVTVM
# In short: as §1
# [7] = molecular target: T4, ETV2 (Homo sapiens, UniProt O00321 1-342); settings: protein: recombinant; tags: N-terminal GST; dsDNA, one strand shown
# T4 sequence: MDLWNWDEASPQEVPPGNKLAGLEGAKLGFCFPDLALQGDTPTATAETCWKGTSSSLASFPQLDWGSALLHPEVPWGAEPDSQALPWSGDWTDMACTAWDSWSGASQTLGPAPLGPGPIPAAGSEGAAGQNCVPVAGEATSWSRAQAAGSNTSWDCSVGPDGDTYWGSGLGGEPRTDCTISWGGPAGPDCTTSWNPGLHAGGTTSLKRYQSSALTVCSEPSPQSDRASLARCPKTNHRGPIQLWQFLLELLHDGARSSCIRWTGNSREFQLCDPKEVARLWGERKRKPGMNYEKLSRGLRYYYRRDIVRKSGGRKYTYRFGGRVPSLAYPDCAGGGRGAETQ
# In short: as §1
# [8] = molecular target: T5, ELF3 (Homo sapiens, UniProt P78545 1-371); settings: protein: recombinant; tags: N-terminal GST; dsDNA, one strand shown
# T5 sequence: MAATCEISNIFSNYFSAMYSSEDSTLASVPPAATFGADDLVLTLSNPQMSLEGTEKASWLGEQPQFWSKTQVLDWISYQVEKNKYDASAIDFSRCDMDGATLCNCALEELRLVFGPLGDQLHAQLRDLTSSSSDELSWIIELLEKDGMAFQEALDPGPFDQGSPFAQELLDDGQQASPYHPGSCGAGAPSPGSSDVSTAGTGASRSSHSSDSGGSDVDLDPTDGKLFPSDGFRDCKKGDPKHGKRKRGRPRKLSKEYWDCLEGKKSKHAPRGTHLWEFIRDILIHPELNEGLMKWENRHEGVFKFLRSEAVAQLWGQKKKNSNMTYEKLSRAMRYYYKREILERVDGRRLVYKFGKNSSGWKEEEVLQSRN
# In short: as §1
# [9] = molecular target: CRX (Homo sapiens, UniProt O43186 1-299); settings: protein: recombinant; tags: N-terminal GST; dsDNA, one strand shown
# CRX, sequence (O43186 whole entry): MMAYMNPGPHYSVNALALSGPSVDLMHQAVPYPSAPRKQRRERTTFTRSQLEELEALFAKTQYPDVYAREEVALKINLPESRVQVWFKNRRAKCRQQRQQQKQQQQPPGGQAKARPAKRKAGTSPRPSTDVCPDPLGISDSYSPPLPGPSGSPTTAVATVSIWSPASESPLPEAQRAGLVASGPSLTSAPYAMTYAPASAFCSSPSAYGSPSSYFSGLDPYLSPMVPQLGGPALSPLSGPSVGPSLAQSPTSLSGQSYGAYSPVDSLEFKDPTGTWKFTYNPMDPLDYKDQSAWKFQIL
# In short: as §1
# [10] = molecular target: ETV1 (Homo sapiens, UniProt P50549 1-477); settings: protein: recombinant; tags: N-terminal GST; dsDNA, one strand shown
# ETV1, sequence (P50549 whole entry): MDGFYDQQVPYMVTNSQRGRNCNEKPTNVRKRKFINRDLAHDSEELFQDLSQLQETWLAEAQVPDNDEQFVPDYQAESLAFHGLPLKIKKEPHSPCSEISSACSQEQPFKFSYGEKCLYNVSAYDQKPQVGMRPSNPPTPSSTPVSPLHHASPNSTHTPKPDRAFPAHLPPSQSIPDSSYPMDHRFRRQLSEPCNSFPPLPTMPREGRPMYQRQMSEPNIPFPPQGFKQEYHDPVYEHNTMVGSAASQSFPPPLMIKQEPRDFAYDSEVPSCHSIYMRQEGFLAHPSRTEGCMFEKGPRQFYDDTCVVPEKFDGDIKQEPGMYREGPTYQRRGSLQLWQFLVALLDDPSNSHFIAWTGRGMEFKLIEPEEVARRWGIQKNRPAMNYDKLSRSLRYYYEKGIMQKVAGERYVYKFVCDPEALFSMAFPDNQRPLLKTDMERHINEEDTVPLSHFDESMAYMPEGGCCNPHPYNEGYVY
# In short: as §1
# [11] = molecular target: T6, ERF (Homo sapiens, UniProt P50548 1-548); settings: protein: recombinant; tags: N-terminal GST; dsDNA, one strand shown
# T6 sequence: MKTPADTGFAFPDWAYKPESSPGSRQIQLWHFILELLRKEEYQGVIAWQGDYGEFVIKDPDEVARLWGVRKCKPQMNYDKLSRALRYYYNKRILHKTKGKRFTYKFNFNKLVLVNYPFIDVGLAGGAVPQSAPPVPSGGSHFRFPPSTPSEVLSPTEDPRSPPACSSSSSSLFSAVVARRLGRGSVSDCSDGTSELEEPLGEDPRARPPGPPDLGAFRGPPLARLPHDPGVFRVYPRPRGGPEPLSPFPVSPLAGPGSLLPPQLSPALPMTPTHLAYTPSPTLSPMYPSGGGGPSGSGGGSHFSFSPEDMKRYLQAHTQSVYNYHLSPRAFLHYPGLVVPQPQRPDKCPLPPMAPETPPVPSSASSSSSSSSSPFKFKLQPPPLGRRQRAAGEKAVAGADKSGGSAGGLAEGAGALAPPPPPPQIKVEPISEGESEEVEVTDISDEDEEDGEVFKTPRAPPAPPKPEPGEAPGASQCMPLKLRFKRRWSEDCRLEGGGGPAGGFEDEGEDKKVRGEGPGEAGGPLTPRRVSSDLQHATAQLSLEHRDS
# In short: as §1
# [12] = molecular target: T7, ETV3L (Homo sapiens, UniProt Q6ZN32 1-361); settings: protein: recombinant; tags: N-terminal GST; dsDNA, one strand shown
# T7 sequence: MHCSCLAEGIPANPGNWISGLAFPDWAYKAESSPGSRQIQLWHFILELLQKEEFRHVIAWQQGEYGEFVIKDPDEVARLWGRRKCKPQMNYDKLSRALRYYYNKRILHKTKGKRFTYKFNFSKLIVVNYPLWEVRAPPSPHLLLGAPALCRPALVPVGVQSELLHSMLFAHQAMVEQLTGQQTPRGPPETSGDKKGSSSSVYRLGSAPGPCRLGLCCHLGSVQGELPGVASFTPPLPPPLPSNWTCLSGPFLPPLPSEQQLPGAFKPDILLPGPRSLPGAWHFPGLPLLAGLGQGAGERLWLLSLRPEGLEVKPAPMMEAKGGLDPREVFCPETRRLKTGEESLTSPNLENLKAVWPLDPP
# In short: as §1
# [13] = molecular target: T8, ETS2 (Homo sapiens, UniProt P15036 1-469); settings: protein: recombinant; tags: N-terminal GST; dsDNA, one strand shown
# T8 sequence: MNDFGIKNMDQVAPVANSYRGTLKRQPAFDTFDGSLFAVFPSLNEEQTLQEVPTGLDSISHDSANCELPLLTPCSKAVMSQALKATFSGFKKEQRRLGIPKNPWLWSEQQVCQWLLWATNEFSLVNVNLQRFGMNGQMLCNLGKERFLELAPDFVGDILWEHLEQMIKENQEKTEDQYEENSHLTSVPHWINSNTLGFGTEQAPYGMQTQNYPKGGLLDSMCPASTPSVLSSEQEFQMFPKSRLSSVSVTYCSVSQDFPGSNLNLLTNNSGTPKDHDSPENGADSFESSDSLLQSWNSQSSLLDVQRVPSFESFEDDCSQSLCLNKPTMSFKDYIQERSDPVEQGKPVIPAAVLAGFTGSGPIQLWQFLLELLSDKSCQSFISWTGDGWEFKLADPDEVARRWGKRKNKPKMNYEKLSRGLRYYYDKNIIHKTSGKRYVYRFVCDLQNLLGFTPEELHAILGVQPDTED
# In short: as §1
# [14] = molecular target: T9, SPDEF (Homo sapiens, UniProt O95238 1-335); settings: protein: recombinant; tags: N-terminal GST; dsDNA, one strand shown
# T9 sequence: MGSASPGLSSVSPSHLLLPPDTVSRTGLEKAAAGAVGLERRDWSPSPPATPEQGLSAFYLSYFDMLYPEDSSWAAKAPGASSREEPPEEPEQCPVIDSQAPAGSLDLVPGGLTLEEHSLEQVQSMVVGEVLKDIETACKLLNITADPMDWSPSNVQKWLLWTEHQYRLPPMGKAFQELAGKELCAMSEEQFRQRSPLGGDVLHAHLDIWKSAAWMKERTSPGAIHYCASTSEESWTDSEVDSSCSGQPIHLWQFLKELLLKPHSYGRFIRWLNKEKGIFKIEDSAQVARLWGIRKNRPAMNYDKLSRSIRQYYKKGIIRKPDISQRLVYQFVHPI
# In short: as §1
# [15] = molecular target: T10, ETV7 (Homo sapiens, UniProt Q9Y603 1-341); settings: protein: recombinant; tags: N-terminal GST; dsDNA, one strand shown
# T10 sequence: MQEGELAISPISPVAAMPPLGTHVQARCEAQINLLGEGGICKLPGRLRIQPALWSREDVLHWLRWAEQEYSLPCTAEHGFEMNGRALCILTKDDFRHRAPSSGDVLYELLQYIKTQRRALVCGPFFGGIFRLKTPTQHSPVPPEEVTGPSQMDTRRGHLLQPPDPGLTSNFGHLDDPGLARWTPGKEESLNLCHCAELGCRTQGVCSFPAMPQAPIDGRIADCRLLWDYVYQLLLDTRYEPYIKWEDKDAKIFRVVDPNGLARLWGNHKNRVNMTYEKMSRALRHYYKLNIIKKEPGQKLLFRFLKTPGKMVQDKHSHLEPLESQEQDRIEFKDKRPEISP
# In short: as §1
# [16] = molecular target: T11, ELF5 (Homo sapiens, UniProt Q9UKW6-2 1-255); settings: protein: recombinant; tags: N-terminal GST; dsDNA, one strand shown
# T11 sequence: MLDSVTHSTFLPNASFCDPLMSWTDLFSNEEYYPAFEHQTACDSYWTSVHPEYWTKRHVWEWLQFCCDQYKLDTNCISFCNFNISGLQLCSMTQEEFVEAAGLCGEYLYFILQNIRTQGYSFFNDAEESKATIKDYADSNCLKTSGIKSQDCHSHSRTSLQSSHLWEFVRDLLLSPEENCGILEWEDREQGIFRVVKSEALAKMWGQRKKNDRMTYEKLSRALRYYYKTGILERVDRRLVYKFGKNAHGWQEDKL
# In short: as §1
# [17] = molecular target: T12, ETV3 (Homo sapiens, UniProt P41162-2 1-143); settings: protein: recombinant; tags: N-terminal GST; dsDNA, one strand shown
# T12 sequence: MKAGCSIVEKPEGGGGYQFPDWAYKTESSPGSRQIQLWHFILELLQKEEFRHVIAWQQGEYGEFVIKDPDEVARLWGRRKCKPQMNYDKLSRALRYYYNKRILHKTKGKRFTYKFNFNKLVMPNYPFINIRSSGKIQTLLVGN
# In short: as §1
# [18] = molecular target: ETV6 (Homo sapiens, UniProt P41212 1-452); settings: protein: recombinant; tags: N-terminal GST; dsDNA, one strand shown
# ETV6, sequence (P41212 whole entry): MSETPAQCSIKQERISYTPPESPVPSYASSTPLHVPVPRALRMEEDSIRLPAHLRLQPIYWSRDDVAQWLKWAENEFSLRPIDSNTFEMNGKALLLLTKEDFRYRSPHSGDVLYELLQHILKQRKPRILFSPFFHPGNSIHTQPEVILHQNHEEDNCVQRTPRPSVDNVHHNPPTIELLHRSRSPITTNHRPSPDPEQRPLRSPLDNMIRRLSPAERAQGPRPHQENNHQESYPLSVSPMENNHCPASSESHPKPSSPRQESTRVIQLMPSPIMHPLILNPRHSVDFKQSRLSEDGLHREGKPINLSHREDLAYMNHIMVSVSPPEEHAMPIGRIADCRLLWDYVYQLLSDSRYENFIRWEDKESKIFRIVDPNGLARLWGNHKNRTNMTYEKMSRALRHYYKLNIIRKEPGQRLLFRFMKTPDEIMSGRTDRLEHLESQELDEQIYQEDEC
# In short: as §1
sequence,measurement,setting,value
TATCCG,binding signal,[1],"4.84 fold enrichment (6-mer frequency, TF over GST control)"
same,binding signal,[2],"2.85 fold enrichment (6-mer frequency, TF over GST control)"
same,binding signal,[3],"1.54 fold enrichment (6-mer frequency, TF over GST control)"
same,binding signal,[4],"2.38 fold enrichment (6-mer frequency, TF over GST control)"
same,binding signal,[5],"2.2 fold enrichment (6-mer frequency, TF over GST control)"
same,binding signal,[6],"2.29 fold enrichment (6-mer frequency, TF over GST control)"
same,binding signal,[7],"2.68 fold enrichment (6-mer frequency, TF over GST control)"
same,binding signal,[8],"2.33 fold enrichment (6-mer frequency, TF over GST control)"
same,binding signal,[9],"1.95 fold enrichment (6-mer frequency, TF over GST control)"
same,binding signal,[10],"2.72 fold enrichment (6-mer frequency, TF over GST control)"
same,binding signal,[11],"2.52 fold enrichment (6-mer frequency, TF over GST control)"
same,binding signal,[12],"2.45 fold enrichment (6-mer frequency, TF over GST control)"
same,binding signal,[13],"2.55 fold enrichment (6-mer frequency, TF over GST control)"
same,binding signal,[14],"3.8 fold enrichment (6-mer frequency, TF over GST control)"
same,binding signal,[15],"2.1 fold enrichment (6-mer frequency, TF over GST control)"
same,binding signal,[16],"3.31 fold enrichment (6-mer frequency, TF over GST control)"
same,binding signal,[17],"2.57 fold enrichment (6-mer frequency, TF over GST control)"
same,binding signal,[18],"2.38 fold enrichment (6-mer frequency, TF over GST control)"
